Results taken from PubChem BioAssay AID1569 (National Center for Advancing Translational Sciences (NCATS), 2009).
Records with an inconclusive call do not appear. A number with no mark means an inactive call. Active and inactive are the calls of the source. Calls come from the whole dose curve; as a rule, active = well fitted inhibition curve with a large enough effect; inconclusive = small, poorly fitted or top-dose-only effect, or effect the other way, or another doubt; inactive = no such curve, though single readings can be large or run the other way.

Assay: Confirmation Concentration-Response Assay for lipid storage modulators; note: nearly all actives have a fitted effect of over 80% in size
Settings: Drosophila S3 cells, lipid droplet BODIPY/CellTracker ratio, 18-24 h; series mostly up to 46.1 µM; activity change, negative = inhibition: at the top concentration
Excerpt: NIH Molecular Libraries Probe Production Centers Network [MLPCN] NIH Chemical Genomics Center [NCGC] MLPCN Grant: 1 R03 MH085686-01 Assay Submitter (PI): Beller, Mathias; Max-Planck-Institut fur Biophysikalische Chemie NCGC Assay Overview: Storing lipids as a reservoir for energy or the anabolism of elementary metabolites is a common feature of probably all cells and is conserved from bacteria to humans. The universal cellular lipid storage organelle is the so-called lipid storage droplet (LD). Although ubiquitous, LDs share a simple structure composed of a hydrophobic core that harbors the storage lipids, which is shielded by a droplet-specific phospholipid monolayer to which proteins are attached. The current model of LD biogenesis involves an incorporation of the lipid core into the membrane leaflets of the endoplasmic reticulum (ER) followed by a subsequent budding-like maturation of a LD, which ultimately pinches off. Once released, LD volume can increase by localized lipogenesis or fusion of existing droplets. Storage lipids are re-mobilized enzymatically by lipase activity. Lipase regulation in the adipocyte is heavily studied and involves multiple components including catecholamine signaling, the LD-associated proteins Perilipin and comparative gene identification-58 (CGI-58) and at least two lipases named hormone sensitive lipase (HSL) and adipocyte triglyceride lipase (ATGL). LD regulation outside of the adipocyte is poorly understood and only few components are known. However, there is an urgent need to learn more about ectopic fat depots as mislocalized storage of lipids, for example in the liver or muscle, is an eminent health problem associated with insulin resistance or the metabolic syndrome. We developed a laser-scanning cytometer assay to enable 1,536-well screening and combined the results of the small molecules screen with an RNAi database based on lipid storage. Exo1 identified in the primary screen (AID 1519) and several analogs were measured in the lipid storage assay as 24-point concentration-response curves to confirm potency and SAR.
We dispensed 4 uL of cells at 1.25 x 10^6 cells/mL into LoBase Aurora COC 1,536-well plates (black walled, clear bottom) with a bottle-valve solenoid-based dispenser (Aurora) to obtain 5,000 cells/well. Triacsin C (Sigma-Aldrich T-4540), an inhibitor of long-chain fatty acyl CoA synthetase that blocks synthesis of triglycerides, was used as a positive control for lipid under-storage. A total of 23 nL of compound solution of different concentrations were transferred to the assay plates using a Kalypsys pin tool equipped with a 1,536-pin array containing 10-nL slotted pins (FP1S10, 0.457-mm diameter, 50.8 mm long; V&P Scientific). One microliter of oleic acid (400 uM) was added, and the plate was lidded with stainless steel rubber gasket lined lids containing pinholes. After 18-24 h incubation at 24 degree Celsius and 95% humidity, 4 uL of the dyes BODIPY 493/503 (Molecular Probes) and the Cell Tracker Red CMTPX dye (Molecular Probes) were added to the wells to stain lipid droplets and enumerate cell number, respectively. Fluorescence was detected by excitation of the fluorophores with a 488-nm laser on an Acumen Explorer (TTP Lab Tech). The total intensity in channel 1 (500-530 nm) reflected lipid droplet accumulation. Cells were detected using channel 3 (575- 640 nm) with 5-um width and 100-um depth filters. The ratio of the total intensity in PMT channel 1 over total intensity of channel 3 was also calculated. Percent activity was computed relative to an internal control (100% inhibited lipid droplet deposition due to the presence of 20 uM Triacsin C), which was added to 32 wells/plate.
Potency is the fitted concentration of half-maximal effect.

Row | Compound | activity change, negative = inhibition | Potency
1 | COc1ccc(CCNC(=O)CSc2nc3[nH]ncc3c(=O)n2-c2ccc(Cl)cc2Cl)cc1OC | -19.3% | –
2 | CCOc1ccc2nc(NC(=O)CSc3nc(SC)ns3)sc2c1 | – | 4.45 µM (active)
3 | OCCNc1c2ccccc2nc2c(F)c(F)c(F)c(F)c12 | – | 8.65 µM (active)
4 | Cc1cc(C)cc(-n2ncc3c2CCCC3NC(=O)c2csnn2)c1 (stereo not given) | – | 0.0112 µM (active)
5 | CCN(CC(=O)Nc1c(F)cccc1F)C(=O)CCCc1c[nH]c2ccccc12 | – | 0.628 µM (active)
6 | CCOC(=O)c1cc2c(ccn2-c2ccc(F)cc2)n1CC(=O)NC(C)(C)C | – | 1.41 µM (active)
7 | COc1ccc(OC)c(NC(=O)CSc2ncnc3c2cnn3-c2ccccc2Cl)c1 | – | 1.77 µM (active)
8 | O=C(COC(=O)c1ccc(CO)cc1)NCc1cccs1 | 16.4% | –
9 | O=C(NCc1ccccc1)NC1(C(=O)N2CCCC2)CCCCC1 | -14.5% | –
10 | O=C(O[C@H]1[C@H](Cc2ccccc2)NS(=O)(=O)[C@H]2C[C@@H]3C=C[C@]12O3)c1ccc([N+](=O)[O-])cc1 | – | 28.1 µM (active)
11 | Cc1cccc(NC(=O)CNC(=O)C23CC4CC(CC(Cl)(C4)C2)C3)n1 | – | 3.15 µM (active)
12 | COC(=O)c1cc(C)sc1NC(=O)C1CC(=O)NN1Cc1ccccc1 (stereo not given) | – | 1.41 µM (active)
13 | COc1ccc(/C=C(\NC(=O)c2cccs2)C(=O)Nc2ccc(C)cc2)cc1OC | – | 0.141 µM (active)
14 | CCCCCCCCCCCCCCCCn1cc[n+](C)c1 | – | 3.15 µM (active)
15 | O=C(NCC1(N2CCOCC2)CCCCC1)c1ccc(S(=O)(=O)Nc2ccccc2F)cc1 | – | 3.97 µM (active)
16 | CSCCC(NS(=O)(=O)c1ccc2c(c1)OCCO2)C(=O)N(C)Cc1ccc(C)cc1 (stereo not given) | -2.98% | –
17 | COc1nc(Nc2nc3ccccc3c(=O)[nH]2)nc2ccc(C)cc12 | – | 2.17 µM (active)
18 | CCOc1ccc(CCNC(=O)CN2C(=O)NC3(CCCCC3C)C2=O)cc1OCC (stereo not given) | -25.3% | –
19 | COc1ccc(NC(=O)NC2(C(=O)N3CCCC(C)C3)CCCCC2)cc1 (stereo not given) | 19.7% | –
20 | CCOC(=O)c1cc2c(ccn2C)n1CC(=O)N1C(C)CCCC1C (stereo not given) | – | 11.2 µM (active)

Row | Compound | activity change, negative = inhibition | Potency
21 | Cc1ccc(C(NC(=O)C2CCCCC2)c2c(O)ccc3ccccc23)cc1 (stereo not given) | – | 17.7 µM (active)
22 | CCOC(=O)c1cc(CC)sc1NC(=O)C1CC(=O)NN1Cc1ccccc1 (stereo not given) | – | 0.315 µM (active)
23 | CCN1CCCC1CNC(=O)C(=O)NCCc1ccc(OC)c(OC)c1 (stereo not given) | 33.3% | –
24 | CCNC(=O)NC1(C(=O)N2CCC(Cc3ccccc3)CC2)CCCCC1 | -11.1% | –
25 | c1ccc2c(c1)OCC(CNc1ncnc3sccc13)O2 (stereo not given) | – | 0.996 µM (active)
26 | CCOc1ccc(CCNC(=O)COC(=O)c2ccc(OC(C)C)cc2)cc1OCC | – | 0.158 µM (active)
27 | CNC(=O)NC(=O)C(C)OC(=O)c1c2c(nc3ccccc13)/C(=C/c1cccs1)CC2 (stereo not given) | – | 0.141 µM (active)
28 | O=C(Nc1ccc(S(=O)(=O)N2CCCCC2)cc1)c1ccc(CN2CCc3ccccc3C2)cc1 | – | 7.91 µM (active)
29 | COc1ccc(/C=C/C(=O)NCCc2ccc(OC)c(OC)c2)cc1 | – | 5.6 µM (active)
30 | COc1ccc(CCNC(=O)COc2cc(O)c3c(c2)OC(C)(C)CC3=O)cc1OC | 2% | –
31 | COc1ccc(CCNC(=O)C(Sc2ccccn2)c2ccccc2)cc1OC (stereo not given) | 26.7% | –
32 | COc1cccc(-n2nnnc2SCC(=O)NCCc2ccc(OC)c(OC)c2)c1 | -22.7% | –
33 | Cc1ccc(C(=O)NC2CCCc3c2cnn3-c2ccc(F)cc2F)cn1 (stereo not given) | – | 3.97 µM (active)
34 | O=C(Nc1ccc(N2CCOCC2)cc1N1CCOCC1)c1ccc(Br)cc1 | 0% | –
35 | CCN1CCN(Cc2ccc(NC(=O)c3ccc(C)c(NC(=O)c4c[nH]c5cc(C(F)(F)F)ccc5c4=O)c3)cc2C(F)(F)F)CC1 | – | 8.88 µM (active)
36 | Cc1cnc(NC(=O)CSc2ncc(-c3ccccc3)n2Cc2ccco2)s1 | 8.73% | –
37 | O=C(CCC1CCCN(C(=O)c2ccc3c(c2)OCCO3)C1)NCc1ccccc1F (stereo not given) | – | 2.23 µM (active)
38 | CCOc1ccc(CCNC(=O)COC(=O)/C=C/c2ccc(C)o2)cc1OCC | – | 0.499 µM (active)
39 | Cc1nn(C)c(C)c1CN(Cc1nc(CCC(C)C)no1)C(C)C | – | 12.5 µM (active)
40 | CCOC(=O)C1(Cc2ccc(Cl)cc2)CCN(C(C)Cc2ccc(O)c(OC)c2)CC1 (stereo not given) | – | 11.2 µM (active)
